Data on nine sequences can be found in article PMC8384837, “Expanding the binding specificity for RNA recognition by a PUF domain”.

Substitutions are numbered along the chain they refer to.

What all share (experiment): yeast three-hybrid, YBZ-1, SC-Leu-His + 0.5 mM 3-AT, 4 days
Holding throughout (conditions): tags: N-Gal4 AD-HA kept; label: inside an RPR1-promoter hybrid RNA with tandem MS2 sites; ssRNA

The target of one experiment is PUM1 PUF domain R1-KFL (Homo sapiens, UniProt Q14671 828-1176, S863K;R864F;Q867L). Put shortly: (§1)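 Repeat regions from input (SC-Leu) and selection (SC-Leu-His + 0.5 mM 3-AT) plates were PCR-amplified and Illumina-sequenced after four days of growth. The cells were strain YBZ-1 with a LexA–MS2 coat fusion and a HIS3 reporter, co-expressing Pumilio-1 PUF domain libraries and matching RNA elements from a centromeric plasmid. The interaction score is the log change in variant frequency from input to selection, taken in log2 with a pseudocount of 1 for absent variants.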

The target of the next experiment is PUM1 PUF domain R8-PFR (Homo sapiens, UniProt Q14671 828-1176, N1122P;Y1123F;Q1126R). Put shortly: as §1
The next experiment deals with T1, PUM1 PUF domain R6-QYV (Homo sapiens, UniProt Q14671 828-1176, N1043Q;Q1047V).
T1 sequence: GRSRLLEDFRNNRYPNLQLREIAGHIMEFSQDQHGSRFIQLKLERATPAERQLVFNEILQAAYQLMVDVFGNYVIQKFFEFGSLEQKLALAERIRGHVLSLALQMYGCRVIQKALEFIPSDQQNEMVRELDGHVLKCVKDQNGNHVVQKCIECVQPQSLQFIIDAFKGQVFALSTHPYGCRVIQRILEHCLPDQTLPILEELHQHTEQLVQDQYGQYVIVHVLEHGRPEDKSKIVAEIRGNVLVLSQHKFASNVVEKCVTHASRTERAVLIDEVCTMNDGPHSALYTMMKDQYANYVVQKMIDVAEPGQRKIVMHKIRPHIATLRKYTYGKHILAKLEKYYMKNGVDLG
In short, it runs like this:
as §1

The next experiment deals with T2, PUM1 PUF domain R6-KYL (Homo sapiens, UniProt Q14671 828-1176, N1043K;Q1047L).
T2 sequence: T1 sequence with Q216K, V220L
In short, it runs like this: as §1

Another experiment concerns the target T3, PUM1 PUF domain R6-IWG (Homo sapiens, UniProt Q14671 828-1176, N1043I;Y1044W;Q1047G).
T3 sequence: T1 sequence with Q216I, Y217W, V220G
In short, it runs like this:
as §1

For a further experiment, the target named is PUM1 PUF domain R5-SQK (Homo sapiens, UniProt Q14671 828-1176, C1007S;R1008Q;Q1011K). In short, it runs like this: as §1
Another experiment has as its target PUM1 PUF domain R5-KDK (Homo sapiens, UniProt Q14671 828-1176, C1007K;R1008D;Q1011K). In short, it runs like this:
as §1

Another experiment deals with T4, PUM1 PUF domain R6-IFG (Homo sapiens, UniProt Q14671 828-1176, N1043I;Y1044F;Q1047G).
T4 sequence: T1 sequence with Q216I, Y217F, V220G
In short, it runs like this: as §1

A further experiment has as its target PUM1 PUF domain R7-GCR (Homo sapiens, UniProt Q14671 828-1176, S1079G;N1080C;E1083R). In short, it runs like this: as §1
For another experiment, the target named is PUM1 PUF domain R7-CSR (Homo sapiens, UniProt Q14671 828-1176, S1079C;N1080S;E1083R). Put shortly: as §1

Take “GGCUAGAACUAGUGGAUCCCCCGGCGCCCGGCGGCUCGAGCCCGGGUAAGUGUAAAUCGUCUGCAUGCCGCCGGGCGCCAUGCCUGCAGGUCGACUCUAGAAAACAUG”: the binding signal with PUM1 PUF domain R1-KFL was 4.43 log2 enrichment (interaction score).

As to “GGCUAGAACUAGUGGAUCCCCCGGCGCCCGGCGGCUCGAGCCCGGGUAAGUGUAAAUUGUCUGCAUGCCGCCGGGCGCCAUGCCUGCAGGUCGACUCUAGAAAACAUG”, the binding signal with PUM1 PUF domain R1-KFL was 2.99 log2 enrichment (interaction score).

Consider “GGCUAGAACUAGUGGAUCCCCCGGCGCCCGGCGGCUCGAGCCCGGGUAAGCGUAAAUAGUCUGCAUGCCGCCGGGCGCCAUGCCUGCAGGUCGACUCUAGAAAACAUG”, for which the binding signal in the experiment with PUM1 PUF domain R8-PFR is 5.6 log2 enrichment (interaction score).

As to “GGCUAGAACUAGUGGAUCCCCCGGCGCCCGGCGGCUCGAGCCCGGGUAAGUGUAAAUAGUCUGCAUGCCGCCGGGCGCCAUGCCUGCAGGUCGACUCUAGAAAACAUG”, the binding signal was 3.82 log2 enrichment (interaction score) in the experiment with PUM1 PUF domain R8-PFR, 3.63 log2 enrichment (interaction score) in the experiment with PUM1 PUF domain R6-QYV, 5.29 log2 enrichment (interaction score) in the experiment with PUM1 PUF domain R6-KYL and 3.59 log2 enrichment (interaction score) in the experiment with PUM1 PUF domain R6-IWG.

With “GGCUAGAACUAGUGGAUCCCCCGGCGCCCGGCGGCUCGAGCCCGGGUAAGUGUUAAUAGUCUGCAUGCCGCCGGGCGCCAUGCCUGCAGGUCGACUCUAGAAAACAUG”, in the experiment with PUM1 PUF domain R5-SQK, the binding signal is 2.21 log2 enrichment (interaction score).

On to “GGCUAGAACUAGUGGAUCCCCCGGCGCCCGGCGGCUCGAGCCCGGGUAAGUGUCAAUAGUCUGCAUGCCGCCGGGCGCCAUGCCUGCAGGUCGACUCUAGAAAACAUG”, for which the binding signal in the experiment with PUM1 PUF domain R5-KDK is 2.95 log2 enrichment (interaction score).

As for “GGCUAGAACUAGUGGAUCCCCCGGCGCCCGGCGGCUCGAGCCCGGGUAAGUGAAAAUAGUCUGCAUGCCGCCGGGCGCCAUGCCUGCAGGUCGACUCUAGAAAACAUG”, the binding signal with PUM1 PUF domain R6-IFG is 4.32 log2 enrichment (interaction score); with PUM1 PUF domain R6-IWG, 1.15 log2 enrichment (interaction score).

Turning to “GGCUAGAACUAGUGGAUCCCCCGGCGCCCGGCGGCUCGAGCCCGGGUAAGUCUAAAUAGUCUGCAUGCCGCCGGGCGCCAUGCCUGCAGGUCGACUCUAGAAAACAUG”, the binding signal in the experiment with PUM1 PUF domain R7-GCR is 5.49 log2 enrichment (interaction score).

For the sequence “GGCUAGAACUAGUGGAUCCCCCGGCGCCCGGCGGCUCGAGCCCGGGUAAGUUUAAAUAGUCUGCAUGCCGCCGGGCGCCAUGCCUGCAGGUCGACUCUAGAAAACAUG”, the binding signal with PUM1 PUF domain R7-CSR is 3.61 log2 enrichment (interaction score).
